Results filed as inconclusive are left out. Some structures have more than one record in an assay (separate samples or runs), and their calls can disagree. The source made the active and inactive calls. The calls were made as follows: active = hit-call score of the fitted dose curve at least 0.9, where 1 is the maximum; inconclusive = response in the unintended direction; inactive = score below 0.9.

The experiment can be described thus: CCTE_Mundy_HCI_Cortical_NOG_NeuronCount: CCTE's Neurite Outgrowth Assay in rat cortical cells for Neuron Count, Mundy Lab (AID 2284236).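 Also: neurons counted by imaging betaIII-tubulin and Hoechst stained cortical cells; cells exposed to compound for about 48 hours before fixation.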 As to the method:
CCTE_Mundy_HCI_Cortical_NOG is a multiplexed, cell-based-readout assay that uses rat primary cortical cells with measurements taken at 50.33 hours after chemical dosing in a microplate: 96-well plate.CCTE_Mundy_HCI_Cortical_NOG_NeuronCount is one of four components of the CCTE_Mundy_HCI_Cortical_NOG assay. It measures cell viability related to the number of neurons using High Content Imaging of fluorescently labelled markers.[…] Using a type of morphology reporter, loss -of-signal activity can be used to understand developmental effects.
Exposure starts 2 hours post-plating by adding 10 ul of the working solution to 90 ul of media in the wells for a 1/10 dilution. Forty-eight hours after chemical treatment cells are fixed by direct addition of 100 ul of warm (37C) Dulbecco's phosphate buffered saline (DPBS) fixative solution containing 8% paraformaldehyde, 8% sucrose, and 0.1% of 3 mg/ml Hoechst 33342 into each well. Primary antibodies are prepared by dilution in Immunocytochemical Staining Buffer (ISB), 10X Dulbecco's PBS, 0.1% Saponin, 5% Bovine Serum Albumin, 0.5% NaN3 (Sodium Azide) and betaIII-tubulin (rabbit anti-betaIII-tubulin, 1:800) followed by Alexa Fluor-488 secondary (1:500) to label neuronal cell bodies and neurites. A Cellomics ArrayScan VTi HCS Reader is used for automated image acquisition and analysis of neurite outgrowth.
For orientation: AC50 means the concentration giving half of the maximal activity seen. Regarding `COP(=S)(OC)Oc1ccc([N+](=O)[O-])cc1`, the concentration at half-maximal activity (AC50) is 2.98 µM (active).

Consider `O=C(O)COc1ccc(Cl)cc1Cl`, for which the outcome was inactive.

In the case of `CC1(C)C(C=C(Cl)Cl)C1C(=O)OC(C#N)c1ccc(F)c(Oc2ccccc2)c1` (stereo unspecified), the call was inactive and the AC50 is 49.9 µM (active).

For `O=S1OCC2C(CO1)C1(Cl)C(Cl)=C(Cl)C2(Cl)C1(Cl)Cl` (stereo unspecified), the half-maximal activity concentration (AC50) was 25.2 µM (active).

`CC1(c2ccc(Oc3ccccc3)cc2)OC(=O)N(Nc2ccccc2)C1=O` (stereo unspecified): the AC50 is 23.8 µM (active).

With `COP(=O)(OC)OC=C(Cl)Cl`, the compound was classed as inactive.

On to `O=C(O)C(F)(F)C(F)(F)C(F)(F)C(F)(F)C(F)(F)C(F)(F)C(F)(F)F`, for which the call was inactive.

For `O=S(=O)(O)C(F)(F)C(F)(F)C(F)(F)C(F)(F)C(F)(F)C(F)(F)C(F)(F)C(F)(F)F`, the compound was called inactive.

As for `CC[C@H](C)[C@H]1O[C@]2(C=C[C@@H]1C)C[C@@H]1C[C@@H](C/C=C(\C)[C@@H](O[C@H]3C[C@H](OC)[C@@H](O[C@H]4C[C@H](OC)[C@@H](O)[C@H](C)O4)[C@H](C)O3)[C@@H](C)/C=C/C=C3\CO[C@@H]4[C@H](O)C(C)=C[C@@H](C(=O)O1)[C@]34O)O2` (tested in a mixture with another compound), the AC50 is 13.3 µM (active).

Regarding `CC(C)N(C(=O)COc1nnc(C(F)(F)F)s1)c1ccc(F)cc1`, the compound was called inactive.

These data come from PubChem BioAssay (EPA / NIEHS).
